Experimental findings from PubChem BioAssay (EPA / NIEHS) are described below.

Inconclusive results are not listed. Active and inactive are the calls of the source. Rule for the calls: active = hit-call score of the fitted dose curve at least 0.9, where 1 is the maximum; inconclusive = response in the unintended direction; inactive = score below 0.9.

The target in assay [1] is human Ephrin type-A Receptor 1 (EphA1), EPHA1 (gene 2041) (UniProt P21709). As to the kind of experiment: NVS_ENZ_hEphA1: NovaScreen (NVS) Enzymatic Assay for human Ephrin type-A Receptor 1 (EphA1) (AID 2283158).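 Note: activity is signal loss versus DMSO meaning EphA1 kinase inhibition.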 Summed up:
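Fluorescent substrate conversion, resolved by mobility-shift separation, measured 1 hour post-dosing using recombinant enzyme; signal loss relative to DMSO baseline. Single-concentration duplicates at 25 uM preceded singleton concentration series topping at 50 uM.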

The target in assay [2] is human Dual Specificity Protein Phosphatase 3 (DUSP3), DUSP3 (gene 1845) (UniProt P51452). In words: NVS_ENZ_hDUSP3: NovaScreen (NVS) Enzymatic Assay for human Dual Specificity Protein Phosphatase 3 (DUSP3) (AID 2283152).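 Note: phosphatase activity of recombinant human DUSP3 on a fluorogenic substrate without cells.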 Summed up:
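Cell-free fluorescence-intensity enzyme activity assay with recombinant protein and substrate; loss of signal fitted relative to DMSO baseline. Primary screen in duplicate at 25 uM, actives then run in concentration series; measured 0 h after dosing.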

In assay [3] the target is human Esterase Plasma (ES), BCHE (gene 590) (UniProt P06276). As to the kind of experiment: NVS_ENZ_hES: NovaScreen (NVS) Enzymatic Assay for human Esterase Plasma (ES) (AID 2283157). Summed up: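 Primary single-concentration screen at 25 uM in duplicate, then concentration-response to a 50 uM top dose. Human plasma esterase activity detected colorimetrically after 0.25 h incubation, with DMSO as baseline.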
human Esterase Plasma (ES), BCHE (gene 590), sequence (P06276 whole entry, looked up): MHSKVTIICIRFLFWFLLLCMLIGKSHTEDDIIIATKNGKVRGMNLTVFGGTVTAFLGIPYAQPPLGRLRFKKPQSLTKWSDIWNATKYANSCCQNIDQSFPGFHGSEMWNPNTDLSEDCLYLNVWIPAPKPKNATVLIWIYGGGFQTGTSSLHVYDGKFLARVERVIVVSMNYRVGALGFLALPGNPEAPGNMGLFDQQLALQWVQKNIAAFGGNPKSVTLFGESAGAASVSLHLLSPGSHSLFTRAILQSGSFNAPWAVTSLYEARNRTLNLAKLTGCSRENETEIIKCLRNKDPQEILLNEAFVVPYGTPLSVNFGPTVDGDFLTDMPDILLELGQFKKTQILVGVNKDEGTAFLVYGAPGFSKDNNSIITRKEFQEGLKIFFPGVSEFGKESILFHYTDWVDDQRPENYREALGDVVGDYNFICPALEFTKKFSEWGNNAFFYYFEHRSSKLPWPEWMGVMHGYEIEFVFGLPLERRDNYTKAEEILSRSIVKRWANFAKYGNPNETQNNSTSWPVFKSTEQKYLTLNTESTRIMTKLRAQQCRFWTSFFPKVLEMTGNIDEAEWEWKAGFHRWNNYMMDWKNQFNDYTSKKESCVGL

Assay [4] concerns the target human Colony Stimulating Factor 1 Receptor (CSF1R), CSF1R (gene 1436) (UniProt P07333). In words: NVS_ENZ_hCSF1R: NovaScreen (NVS) Enzymatic Assay for human Colony Stimulating Factor 1 Receptor (CSF1R) (AID 2283150). In short, it runs like this: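 Compounds screened in duplicate at 25 uM, then concentration-response (top 50 uM) for those passing threshold such as 30% inhibition; recombinant CSF1R activity measured 1 h post-dosing via fluorescent substrate/product mobility-shift separation, loss of signal versus DMSO.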

Assay [5] addresses human Ephrin type-A Receptor 2 (EphA2), EPHA2 (gene 1969) (UniProt P29317). As to the kind of experiment: NVS_ENZ_hEphA2: NovaScreen (NVS) Enzymatic Assay for human Ephrin type-A Receptor 2 (EphA2) (AID 2283155). In short, it runs like this:
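Enzyme activity of recombinant EphA2 read by fluorescence after mobility-shift separation, 1 h after dosing. Chemicals first tested at 25 uM (duplicate); those passing threshold run as concentration series, top 50 uM, single replicate, relative to DMSO.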

Assay [6] addresses human Caspase 8 (CASP8), CASP8 (gene 841) (UniProt Q14790). In words: NVS_ENZ_hCASP8: NovaScreen (NVS) Enzymatic Assay for human Caspase 8 (CASP8) (AID 2283146). As for the experimental part: NVS_ENZ_hCASP8 is a biochemical, single-readout assay that uses extracted gene-proteins from E. coli in a cell-free assay. Measurements were taken 1 hour after chemical dosing in a 96-well plate.NVS_ENZ_hCASP8 is one of one assay component(s) measured or calculated from the NVS_ENZ_hCASP8 assay. It is designed to make measurements of enzyme activity, a form of enzyme reporter, as detected with fluorescence intensity signals by Fluorescence technology.Data from the assay component NVS_ENZ_hCASP8 was analyzed into 1 assay endpoint. This assay endpoint, NVS_ENZ_hCASP8, was analyzed in the positive analysis fitting direction relative to DMSO as the negative control and baseline of activity. […] Furthermore, this assay endpoint can be referred to as a primary readout, because this assay has produced multiple assay endpoints where this one serves a enzymatic activity function. […]
Binding assays used specific radioligands (tritiated, iodinated) with non-radioactive competitive displacement ligands in agonist or antagonist protocols (as indicated) and various reference compounds and inhibitors to titrate specific binding to receptors and transporters. Most enzyme assays (CYPs, kinases, phosphatases, proteases, HDACs) used recombinant protein and specific substrates (fluorescence mostly, some colorimetric and radioactive) and inhibitors, followed by a biochemical separation of substrate and product. […]

The target of assay [7] is human Casein Kinase 1-delta (CK1D), CSNK1D (gene 1453) (UniProt P48730). As to the kind of experiment: NVS_ENZ_hCK1D: NovaScreen (NVS) Enzymatic Assay for human Casein Kinase 1-delta (CK1D) (AID 2283148). Summed up:
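Recombinant human CK1-delta, cell-free; fluorescent substrate with electrophoretic mobility-shift separation of product, read 1 h after dosing. Single 25 uM duplicate screen, then concentration-response up to 50 uM; loss of signal vs DMSO.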

human Ephrin type-A Receptor 1 (EphA1), EPHA1 (gene 2041), sequence (P21709 whole entry, looked up): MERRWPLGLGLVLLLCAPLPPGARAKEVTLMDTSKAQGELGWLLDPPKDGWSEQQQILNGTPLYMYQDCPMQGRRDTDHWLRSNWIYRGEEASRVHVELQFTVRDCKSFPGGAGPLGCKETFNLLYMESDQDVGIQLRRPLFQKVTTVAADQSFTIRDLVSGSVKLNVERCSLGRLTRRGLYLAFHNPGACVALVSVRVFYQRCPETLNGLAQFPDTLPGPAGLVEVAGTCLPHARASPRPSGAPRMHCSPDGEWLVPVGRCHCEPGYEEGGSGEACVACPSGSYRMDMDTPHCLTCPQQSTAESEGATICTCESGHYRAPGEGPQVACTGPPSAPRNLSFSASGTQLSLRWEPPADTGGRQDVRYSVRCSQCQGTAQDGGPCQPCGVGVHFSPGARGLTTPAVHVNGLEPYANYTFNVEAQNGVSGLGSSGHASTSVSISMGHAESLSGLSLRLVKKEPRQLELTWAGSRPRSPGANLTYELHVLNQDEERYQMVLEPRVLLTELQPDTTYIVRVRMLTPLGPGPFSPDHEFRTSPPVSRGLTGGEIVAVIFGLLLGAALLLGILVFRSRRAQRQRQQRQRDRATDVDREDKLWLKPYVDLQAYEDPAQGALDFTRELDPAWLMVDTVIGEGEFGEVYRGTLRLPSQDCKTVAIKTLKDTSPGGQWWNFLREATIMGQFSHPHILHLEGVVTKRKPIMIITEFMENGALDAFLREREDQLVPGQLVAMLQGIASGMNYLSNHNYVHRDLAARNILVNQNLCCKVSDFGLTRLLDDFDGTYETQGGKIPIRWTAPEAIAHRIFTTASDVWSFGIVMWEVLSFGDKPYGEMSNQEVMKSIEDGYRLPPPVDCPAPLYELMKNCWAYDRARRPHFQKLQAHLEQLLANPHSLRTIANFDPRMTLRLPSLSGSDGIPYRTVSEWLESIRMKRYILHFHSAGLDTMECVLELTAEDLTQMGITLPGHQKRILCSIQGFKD
human Dual Specificity Protein Phosphatase 3 (DUSP3), DUSP3 (gene 1845), sequence (P51452 whole entry, looked up): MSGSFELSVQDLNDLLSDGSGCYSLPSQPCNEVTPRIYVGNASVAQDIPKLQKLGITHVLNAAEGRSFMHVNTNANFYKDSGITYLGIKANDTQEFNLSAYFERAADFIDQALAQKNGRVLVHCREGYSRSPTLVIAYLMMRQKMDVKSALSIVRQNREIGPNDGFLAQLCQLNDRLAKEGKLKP
human Casein Kinase 1-delta (CK1D), CSNK1D (gene 1453), sequence (P48730 whole entry, looked up): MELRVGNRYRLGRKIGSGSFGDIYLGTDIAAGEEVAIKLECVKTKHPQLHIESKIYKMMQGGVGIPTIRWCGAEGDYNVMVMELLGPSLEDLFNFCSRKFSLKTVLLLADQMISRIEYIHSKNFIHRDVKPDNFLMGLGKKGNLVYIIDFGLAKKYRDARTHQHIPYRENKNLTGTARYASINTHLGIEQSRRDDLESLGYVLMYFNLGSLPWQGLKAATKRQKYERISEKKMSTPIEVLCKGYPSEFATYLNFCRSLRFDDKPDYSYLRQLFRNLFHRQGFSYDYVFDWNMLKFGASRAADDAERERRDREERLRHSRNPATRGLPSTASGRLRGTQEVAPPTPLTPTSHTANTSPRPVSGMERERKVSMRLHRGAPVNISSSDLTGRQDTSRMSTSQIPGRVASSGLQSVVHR
human Caspase 8 (CASP8), CASP8 (gene 841), sequence (Q14790 whole entry, looked up): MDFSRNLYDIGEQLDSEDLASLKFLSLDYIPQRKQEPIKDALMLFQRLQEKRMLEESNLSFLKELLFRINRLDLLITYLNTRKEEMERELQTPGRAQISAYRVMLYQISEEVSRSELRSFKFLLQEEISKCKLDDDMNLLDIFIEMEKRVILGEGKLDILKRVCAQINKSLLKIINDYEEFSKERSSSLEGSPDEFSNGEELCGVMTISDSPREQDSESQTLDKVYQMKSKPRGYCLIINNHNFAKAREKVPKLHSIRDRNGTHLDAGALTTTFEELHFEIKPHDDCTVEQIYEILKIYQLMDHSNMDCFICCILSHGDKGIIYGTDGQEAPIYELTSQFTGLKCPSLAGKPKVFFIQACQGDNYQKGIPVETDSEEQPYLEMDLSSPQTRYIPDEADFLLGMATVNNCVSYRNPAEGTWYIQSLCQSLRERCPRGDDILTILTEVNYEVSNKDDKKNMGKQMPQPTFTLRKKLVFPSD
human Ephrin type-A Receptor 2 (EphA2), EPHA2 (gene 1969), sequence (P29317 whole entry, looked up): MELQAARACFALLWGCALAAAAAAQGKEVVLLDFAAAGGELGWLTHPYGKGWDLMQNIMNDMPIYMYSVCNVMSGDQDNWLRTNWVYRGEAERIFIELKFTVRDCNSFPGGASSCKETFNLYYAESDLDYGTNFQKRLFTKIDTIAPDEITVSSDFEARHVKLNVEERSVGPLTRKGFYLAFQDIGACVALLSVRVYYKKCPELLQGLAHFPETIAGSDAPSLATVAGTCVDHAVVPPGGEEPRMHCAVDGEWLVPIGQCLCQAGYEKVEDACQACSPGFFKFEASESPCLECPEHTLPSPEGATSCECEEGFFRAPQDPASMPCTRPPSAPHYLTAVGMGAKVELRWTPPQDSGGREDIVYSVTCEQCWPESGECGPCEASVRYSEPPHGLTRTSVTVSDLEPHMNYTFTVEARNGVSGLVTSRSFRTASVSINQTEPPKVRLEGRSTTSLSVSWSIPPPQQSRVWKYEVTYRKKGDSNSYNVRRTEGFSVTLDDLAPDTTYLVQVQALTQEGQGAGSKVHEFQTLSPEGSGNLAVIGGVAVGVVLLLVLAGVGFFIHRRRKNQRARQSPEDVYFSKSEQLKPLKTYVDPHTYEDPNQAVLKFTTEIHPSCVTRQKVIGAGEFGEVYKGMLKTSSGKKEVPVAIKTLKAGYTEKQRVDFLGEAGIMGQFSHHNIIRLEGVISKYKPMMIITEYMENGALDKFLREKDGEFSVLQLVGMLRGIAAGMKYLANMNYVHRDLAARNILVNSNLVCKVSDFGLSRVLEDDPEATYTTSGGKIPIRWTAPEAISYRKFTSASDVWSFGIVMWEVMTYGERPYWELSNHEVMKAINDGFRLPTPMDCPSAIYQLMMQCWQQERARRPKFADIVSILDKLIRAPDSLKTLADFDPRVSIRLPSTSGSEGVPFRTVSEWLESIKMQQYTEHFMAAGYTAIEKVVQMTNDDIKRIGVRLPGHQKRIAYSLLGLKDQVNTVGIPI
human Colony Stimulating Factor 1 Receptor (CSF1R), CSF1R (gene 1436), sequence (P07333 whole entry, looked up): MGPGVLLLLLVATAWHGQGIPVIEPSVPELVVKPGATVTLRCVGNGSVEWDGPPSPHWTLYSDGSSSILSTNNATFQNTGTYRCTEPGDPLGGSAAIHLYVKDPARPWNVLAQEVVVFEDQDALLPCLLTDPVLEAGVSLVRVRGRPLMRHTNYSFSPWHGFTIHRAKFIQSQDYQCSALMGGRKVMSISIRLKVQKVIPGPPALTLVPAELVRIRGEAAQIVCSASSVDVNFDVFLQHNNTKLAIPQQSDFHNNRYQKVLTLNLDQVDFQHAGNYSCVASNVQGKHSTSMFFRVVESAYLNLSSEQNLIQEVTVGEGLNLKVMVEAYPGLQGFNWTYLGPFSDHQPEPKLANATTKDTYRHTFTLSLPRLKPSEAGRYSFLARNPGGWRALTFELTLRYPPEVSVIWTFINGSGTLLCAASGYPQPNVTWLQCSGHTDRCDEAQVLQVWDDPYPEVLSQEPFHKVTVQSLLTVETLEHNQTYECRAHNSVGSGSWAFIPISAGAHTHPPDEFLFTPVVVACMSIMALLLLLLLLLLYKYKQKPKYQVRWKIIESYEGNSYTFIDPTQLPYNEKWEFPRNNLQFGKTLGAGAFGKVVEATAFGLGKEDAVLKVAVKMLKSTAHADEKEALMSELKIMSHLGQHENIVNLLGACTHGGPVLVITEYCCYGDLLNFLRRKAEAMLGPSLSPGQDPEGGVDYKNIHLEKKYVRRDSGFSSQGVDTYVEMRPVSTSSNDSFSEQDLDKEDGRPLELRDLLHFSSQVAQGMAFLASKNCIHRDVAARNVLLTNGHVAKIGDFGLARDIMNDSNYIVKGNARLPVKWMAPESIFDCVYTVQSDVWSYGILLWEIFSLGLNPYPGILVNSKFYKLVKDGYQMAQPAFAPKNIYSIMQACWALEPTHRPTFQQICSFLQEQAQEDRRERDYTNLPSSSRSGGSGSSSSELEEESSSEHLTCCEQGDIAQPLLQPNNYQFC

In general, AC50 refers to the concentration at which the activity in the assay is half-maximal. Regarding `O=C(Cl)OCCOCCOC(=O)Cl`, in assay [1], the AC50 was 6.6 µM (active).

On to `CCOC(=O)C(SP(=S)(OC)OC)c1ccccc1` (stereo not drawn), for which the AC50 was 18.7 µM (active) in assay [2] and 4.29 µM (active) in assay [3].

For `CCCCC(CC)COC(=O)Cl` (stereo not drawn), the outcome in assay [1] was inactive.

`N#Cc1cccnc1`: the compound was classed as inactive in assay [4], in assay [5] and in assay [1].

For `OC[P+](CO)(CO)CO`, in assay [1], the compound was called inactive.

With `CC1CC(=O)O1` (stereo not drawn), the result in assay [1] was inactive.

`O=c1oc2ccccc2c(O)c1C(CC(O)c1ccc(-c2ccc(Br)cc2)cc1)c1ccccc1` (stereo not drawn): the AC50 in assay [2] is 9.57 µM (active). The compound was called inactive in assay [1].

`Nc1ccc(N)cc1`: the call in assay [3] and in assay [1] was inactive.

For `CC(C)O.CC(C)O.OCCN(CCO)CCO.OCCN(CCO)CCO.[Ti]`, the AC50 in assay [6] was 1.13 µM (active); in assay [7], 10.8 µM (active); in assay [2], 10.3 µM (active). For the same compound, in assay [1], the compound was classed as inactive.

As to `CCOP(=S)(OCC)OP(=S)(OCC)OCC`, the values for the AC50 in assay [2] and in assay [3] were 17 µM (active) and 2.56 µM (active), respectively.

As for `Cc1cc(C(C)(C)c2ccc(O)c(C)c2)ccc1O`, the AC50 in assay [2] is 12.5 µM (active).

As to `CN(C)C(=S)S`, the AC50 in assay [2] is 8.6 µM (active).

As to `ClCCCCl`, the AC50 in assay [1] was 10.5 µM (active).

Take `C=C(C)C(=O)OCC(CC)CCCC` (stereo not drawn): in assay [1], the call was inactive.
